Reference: the supplement of paper PMC4840960
± gives the standard deviation of the averaged measurements.

system: E18 rat cortical neuron-glia co-culture; test: fiber score / MBP score (myelination specific beyond OL differentiation) (ratio); higher = more myelination-specific MBP alignment; details: 1 µM; treatment time: 8 days (DIV5-DIV13)
Summary of the method: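 Papain-dissociated primary E18 rat cortical co-cultures, plated at 20,000 cells/well on poly-d-lysine/laminin 96-well plates, were exposed to library compounds at 1 or 5 µM in myelination medium between DIV5 and DIV13. Following fixation in 4 % paraformaldehyde, cultures were stained for MBP, Olig2 and DAPI, and four 10X fields per well were analysed in duplicate wells. Values are the ratio of fiber score (continuous MBP fiber length per Olig2+ nucleus) to MBP score (thresholded MBP area × intensity per Olig2+ nucleus).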

Compound	fiber score / MBP score
CC(=O)NCCCCCCNC(C)=O [Hexamethylene bisacetamide]	0.663
C=CC1=C(C(=O)O)N2C(=O)[C@@H](NC(=O)/C(=N\OCC(=O)O)c3csc(N)n3)[C@H]2SC1 [Cefixime]	0.945
CN(C)CCCSc1ccccc1NC(=O)/C=C/c1ccccc1 [Cinanserin]	0.858
CNS(=O)(=O)Cc1ccc2[nH]cc(CCN(C)C)c2c1 [Sumatriptan]	0.873
CCN(CC)C(=O)C1(c2ccccc2)CC1CN (configuration not stated) [Milnacipran]	0.697
CC(C[N+](C)(C)C)OC(N)=O (configuration not stated) [Bethanechol]	0.372
CS(=O)(=O)OCCCCOS(C)(=O)=O [Busulfan]	0.646
COc1cc(C)c(Cc2cnc(N)nc2N)cc1OC [Ormetoprim]	0.746
CCOC(=O)N1CCC(=C2c3ccc(Cl)cc3CCc3cccnc32)CC1 [Loratadine]	0.832
C[C@@H]1C[C@H]2[C@@H]3C[C@H](F)C4=CC(=O)C(Cl)=C[C@]4(C)[C@@]3(F)[C@@H](O)C[C@]2(C)[C@@]1(O)C(=O)CO [Halometasone hydrate]	0.566
CN1C(C(=O)Nc2ccccn2)=C(O)c2ccccc2S1(=O)=O [Piroxicam]	0.787
CN(C)CCCN1c2ccccc2Sc2ccc(Cl)cc21 [Chlorpromazine]	1.04
O=C(CCCN1CC=C(n2c(=O)[nH]c3ccccc32)CC1)c1ccc(F)cc1 [Droperidol]	0.863
CC[C@H]1OC(=O)[C@H](C)[C@@H](O[C@H]2C[C@@](C)(OC)[C@@H](O)[C@H](C)O2)[C@H](C)[C@@H](O[C@@H]2O[C@H](C)C[C@H](N(C)C)[C@H]2O)[C@](C)(O)C[C@@H](C)CN(C)[C@H](C)[C@@H](O)[C@]1(C)O [Azithromycin]	0.707
CN1CCC(=C2c3ccccc3C=Cc3ccccc32)CC1 [Cyproheptadine]	0.58
CC(C)(C(=O)O)c1ccc(C(O)CCCN2CCC(C(O)(c3ccccc3)c3ccccc3)CC2)cc1 (configuration not stated) [Fexofenadine]	0.774
CO[C@H]1/C=C/O[C@@]2(C)Oc3c(C)c(O)c4c(O)c(c(/C=N/N5CCN(C)CC5)c(O)c4c3C2=O)NC(=O)/C(C)=C\C=C\[C@H](C)[C@H](O)[C@@H](C)[C@@H](O)[C@@H](C)[C@H](OC(C)=O)[C@@H]1C [Rifampicin]	0.964
Cc1cnc(C(=O)NCCc2ccc(S(=O)(=O)NC(=O)NC3CCCCC3)cc2)cn1 [Glipizide]	1.13
CC(COc1ccccc1Cc1ccccc1)N1CCCCC1 (configuration not stated) [Benproperine]	0.726
CCN(Cc1ccncc1)C(=O)C(CO)c1ccccc1 (configuration not stated) [Tropicamide]	0.511
Cc1cc(NS(=O)(=O)c2ccc(N)cc2)no1 [Sulfamethoxazole]	0.955
CC1=C(/C=C/C(C)=C/C=C/C(C)=C/C(=O)O)C(C)(C)CCC1 [Retinoic Acid]	0.93
Nc1nc2ccc(OC(F)(F)F)cc2s1 [Riluzole]	0.879
CCc1ccc(CCOc2ccc(CC3SC(=O)NC3=O)cc2)nc1 (configuration not stated) [Pioglitazone]	0.868

same assay, conditions: 5 µM; treatment time: 8 days (DIV5-DIV13)

Compound	fiber score / MBP score
NS(=O)(=O)c1cc2c(cc1C(F)(F)F)NCNS2(=O)=O [Hydroflumethiazide]	0.763
CN1CCc2cc(Cl)c(O)cc2C(c2ccccc2)C1 (configuration not stated)	0.975
OC(CCN1CCCCC1)(c1ccccc1)C1CCCCC1 (configuration not stated) [Trihexyphenidyl]	0.486
COc1ccc2[nH]c([S@@+]([O-])Cc3ncc(C)c(OC)c3C)nc2c1 [Esomeprazole]	0.979
COc1ccc(OC)c(C(O)CNC(=O)CN)c1 (configuration not stated) [Midodrine]	0.885
CCCN[C@H]1CCc2nc(N)sc2C1 [Pramipexole]	0.903 ± 0.21
Nc1nc2c(ncn2COCCO)c(=O)[nH]1 [Acyclovir]	1.1
CCCCC[C@H](O)/C=C/[C@H]1[C@H](O)CC(=O)[C@@H]1CCCCCCC(=O)O [Alprostadil]	0.695
CC(C)c1ccc2oc3nc(N)c(C(=O)O)cc3c(=O)c2c1 [Amlexanox]	1.05
CN(C)[C@@H]1C(O)=C(C(N)=O)C(=O)[C@@]2(O)C(O)=C3C(=O)c4c(O)cccc4[C@@](C)(O)[C@H]3[C@H](O)[C@@H]12 [Oxytetracycline]	0.668
CC(=O)[C@H]1CC[C@H]2[C@@H]3CCC4=CC(=O)CC[C@]4(C)[C@H]3CC[C@]12C [Progesterone]	0.552
CCN(CC)CCNC(=O)c1ccc(N)cc1 [Procainamide]	1.19
COC(=O)[C@H](c1ccccc1Cl)N1CCc2sccc2C1 [Clopidogrel]	0.858
CC(C)[C@H]1CC[C@H](C(=O)N[C@H](Cc2ccccc2)C(=O)O)CC1 [Nateglinide]	0.739
CC(=O)NCCCCCCNC(C)=O [Hexamethylene bisacetamide]	0.981
C=CC1=C(C(=O)O)N2C(=O)[C@@H](NC(=O)/C(=N\OCC(=O)O)c3csc(N)n3)[C@H]2SC1 [Cefixime]	1.4
CN(C)CCCSc1ccccc1NC(=O)/C=C/c1ccccc1 [Cinanserin]	0.995
CNS(=O)(=O)Cc1ccc2[nH]cc(CCN(C)C)c2c1 [Sumatriptan]	0.861
CCN(CC)C(=O)C1(c2ccccc2)CC1CN (configuration not stated) [Milnacipran]	0.817

Compound	fiber score / MBP score
CC(C[N+](C)(C)C)OC(N)=O (configuration not stated) [Bethanechol]	0.379
CS(=O)(=O)OCCCCOS(C)(=O)=O [Busulfan]	1.46
COc1cc(C)c(Cc2cnc(N)nc2N)cc1OC [Ormetoprim]	0.726
CCOC(=O)N1CCC(=C2c3ccc(Cl)cc3CCc3cccnc32)CC1 [Loratadine]	0.575
C[C@@H]1C[C@H]2[C@@H]3C[C@H](F)C4=CC(=O)C(Cl)=C[C@]4(C)[C@@]3(F)[C@@H](O)C[C@]2(C)[C@@]1(O)C(=O)CO [Halometasone hydrate]	0.394
CN1C(C(=O)Nc2ccccn2)=C(O)c2ccccc2S1(=O)=O [Piroxicam]	1.04
CN(C)CCCN1c2ccccc2Sc2ccc(Cl)cc21 [Chlorpromazine]	1.17
O=C(CCCN1CC=C(n2c(=O)[nH]c3ccccc32)CC1)c1ccc(F)cc1 [Droperidol]	0.601
CC[C@H]1OC(=O)[C@H](C)[C@@H](O[C@H]2C[C@@](C)(OC)[C@@H](O)[C@H](C)O2)[C@H](C)[C@@H](O[C@@H]2O[C@H](C)C[C@H](N(C)C)[C@H]2O)[C@](C)(O)C[C@@H](C)CN(C)[C@H](C)[C@@H](O)[C@]1(C)O [Azithromycin]	0.488
CN1CCC(=C2c3ccccc3C=Cc3ccccc32)CC1 [Cyproheptadine]	0.686
CC(C)(C(=O)O)c1ccc(C(O)CCCN2CCC(C(O)(c3ccccc3)c3ccccc3)CC2)cc1 (configuration not stated) [Fexofenadine]	0.82
CO[C@H]1/C=C/O[C@@]2(C)Oc3c(C)c(O)c4c(O)c(c(/C=N/N5CCN(C)CC5)c(O)c4c3C2=O)NC(=O)/C(C)=C\C=C\[C@H](C)[C@H](O)[C@@H](C)[C@@H](O)[C@@H](C)[C@H](OC(C)=O)[C@@H]1C [Rifampicin]	0.704
Cc1cnc(C(=O)NCCc2ccc(S(=O)(=O)NC(=O)NC3CCCCC3)cc2)cn1 [Glipizide]	0.658
CC(COc1ccccc1Cc1ccccc1)N1CCCCC1 (configuration not stated) [Benproperine]	0.819
CCN(Cc1ccncc1)C(=O)C(CO)c1ccccc1 (configuration not stated) [Tropicamide]	0.747
Cc1cc(NS(=O)(=O)c2ccc(N)cc2)no1 [Sulfamethoxazole]	0.803
CC1=C(/C=C/C(C)=C/C=C/C(C)=C/C(=O)O)C(C)(C)CCC1 [Retinoic Acid]	0.533
Nc1nc2ccc(OC(F)(F)F)cc2s1 [Riluzole]	0.478
CCc1ccc(CCOc2ccc(CC3SC(=O)NC3=O)cc2)nc1 (configuration not stated) [Pioglitazone]	0.501
